Screening data deposited in PubChem by several laboratories.
Cardiac RTF inh: cardiac RTF calcium sensitivity inhibitors, primary screen, biochemical, IANBD-TnC fluorescence, EC70 calcium. IANBD-labeled cardiac RTF, Ca2+ fluorescence. inhibition, % at 7.15 µM. 0.12% of 340,000 active;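 active = inhibition above the mean inhibition of all tested compounds plus 3 SD, cut at about 17% in these data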;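 also: assay run at fixed EC70 calcium of 1.6 mM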
IDE cell activ: human IDE activators in live cells, primary screen, fluorescence polarization, HEK cells, FAbeta-B substrate. FAbeta-B cleavage; 0% vehicle, 100% cell-free pure enzyme wells. activation, % at 5.96 µM. 0.073% of 340,000 active;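 active = activation above the mean of all tested compounds plus 3 SD, set per screening campaign, cut at about 17% in these data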
Target sequence (P14735 whole entry, looked up): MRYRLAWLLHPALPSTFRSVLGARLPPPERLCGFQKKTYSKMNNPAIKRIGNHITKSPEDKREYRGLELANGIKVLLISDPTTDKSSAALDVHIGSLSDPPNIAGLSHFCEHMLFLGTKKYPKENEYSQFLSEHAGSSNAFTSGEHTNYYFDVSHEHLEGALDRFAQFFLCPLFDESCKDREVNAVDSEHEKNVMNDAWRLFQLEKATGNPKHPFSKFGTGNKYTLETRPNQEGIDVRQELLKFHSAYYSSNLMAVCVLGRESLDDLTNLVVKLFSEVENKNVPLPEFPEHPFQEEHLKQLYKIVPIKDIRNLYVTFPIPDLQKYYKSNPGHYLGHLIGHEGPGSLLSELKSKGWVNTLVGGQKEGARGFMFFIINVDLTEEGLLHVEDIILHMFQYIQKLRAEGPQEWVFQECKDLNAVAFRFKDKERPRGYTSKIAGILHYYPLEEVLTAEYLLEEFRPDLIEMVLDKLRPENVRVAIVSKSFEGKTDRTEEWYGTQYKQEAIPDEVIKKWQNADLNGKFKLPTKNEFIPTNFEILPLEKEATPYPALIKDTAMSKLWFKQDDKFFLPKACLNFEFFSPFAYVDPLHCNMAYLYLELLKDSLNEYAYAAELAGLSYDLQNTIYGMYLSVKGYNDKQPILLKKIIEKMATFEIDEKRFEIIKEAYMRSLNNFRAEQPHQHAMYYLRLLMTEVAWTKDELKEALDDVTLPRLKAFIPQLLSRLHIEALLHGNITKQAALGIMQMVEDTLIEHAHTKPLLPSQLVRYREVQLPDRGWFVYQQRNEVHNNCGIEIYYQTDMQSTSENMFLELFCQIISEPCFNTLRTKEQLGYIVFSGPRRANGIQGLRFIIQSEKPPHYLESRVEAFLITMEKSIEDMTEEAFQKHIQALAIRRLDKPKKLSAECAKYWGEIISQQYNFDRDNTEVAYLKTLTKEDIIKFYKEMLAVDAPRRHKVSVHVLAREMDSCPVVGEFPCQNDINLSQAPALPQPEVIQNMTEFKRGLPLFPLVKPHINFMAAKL
CRFR2-BP antag: antagonists of CRF-BP/CRF-R2 complex, primary screen, cell-based, HEK293, calcium dye fluorescence, uHTS; inhibition, % at 11.8 µM; CRF-induced calcium fluorescence; 0.59% of 350,000 active;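 active = inhibition of the ligand-induced calcium signal above about 50% at the single tested concentration, limit read from the data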
IDE inh: human IDE inhibitors in live cells, primary screen, fluorescence polarization, HEK cells, FAbetaB substrate; Insulin-degrading enzyme (Homo sapiens), P14735; AID 434962, 2010; 0.41% of 320,000 active; inhibition, % at 5.59 µM; FAbetaB cleavage;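 active = percent inhibition above the average of all tested compounds plus 3 SD, set per screening campaign, cut at about 16% in these data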;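 also: IDE supplied by intact live HEK cells; FP after avidin binding of uncleaved biotin substrate so inhibition keeps polarization high; 0% = DMSO wells and 100% = 60 µM reference IDE inhibitor Ii1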
CRFBP-R2 agonist: agonists of CRF-BP/CRF-R2 complex, primary screen, cell-based, HEK293, calcium dye fluorescence, uHTS | CRF-binding protein / CRF receptor 2 complex (human) | calcium dye fluorescence (FLIPR); percent of saturating CRF peptide response | activation, % at 13.2 µM | 0.46% of 350,000 active | AID 588473, 2011;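 active = activation of at least 50%, plus an integration ratio under a set limit after plate pattern correction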;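 also: plate controls were neutral control wells without compound for no effect and CRF at EC100 for full effect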
cardiac RTF act: cardiac RTF calcium sensitivity activators, primary screen, biochemical, IANBD-TnC fluorescence, EC20 calcium. activation, % at 7.2 µM. IANBD-labeled TnC RTF fluorescence at EC20 calcium; 0% EC20 calcium, 100% full calcium. 0.24% of 340,000 active. Troponin I, cardiac muscle (Homo sapiens) + Troponin T, cardiac muscle (Homo sapiens) + …;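 active = activation above the mean over all tested compounds plus 3 SD, cut at about 30% in these data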;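 also: rise in fluorescence read as greater calcium sensitivity of cardiac thin filaments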
Numbers without * were called inactive; . = not tested or not shown. Rows were chosen to be rich in hits. Some 1.5% of all compounds tested hit in one or more screens of this group.

SMILES	Cardiac RTF inh	IDE cell activ	CRFR2-BP antag	IDE inh	CRFBP-R2 agonist	cardiac RTF act
COc1ccc(CCNC(=O)CNC(=O)c2ccccc2Br)cc1OC	0	0	9	0	1	-4
CSc1ccc(S(=O)(=O)NCC(=O)OCC(=O)N(Cc2ccccc2)C(C)C)cc1[N+](=O)[O-]	-9	4	56*	1	1	-8
ON=C(c1ccccc1)c1ccc2c3c(cccc13)CC2	.	.	26	.	3	.
CCc1cccc(C)c1NC(=O)CN1C(=O)NC(C)(CCC(C)C)C1=O (centres undefined)	3	5	11	-4	0	-6
Cc1cccc(C(=O)N2c3ccccc3C(=O)OC2c2ccc3c(c2)OCO3)c1 (centres undefined)	-6	-1	75*	-4	2	3
CCCC(=O)N1CCN(c2nc3ccc(Br)cc3s2)CC1	-3	-9	-3	15	0	-5
O=C(CSc1ccccc1)NN1C(=O)c2ccccc2C1=O	-6	6	122*	-2	-2	-5
Cc1ccc2c(CC(=O)NCC(=O)Nc3c(C)cccc3C)coc2c1	-1	3	50*	0	0	-4
Cn1cc(/C=C2\SC(=S)N(NC(=O)c3ccccc3Cl)C2=O)c2ccccc21	-148	-21	-118	11	70*	74*
CCOc1ccc(NC(=S)N2CCC(C(=O)c3ccc(F)cc3)CC2)cc1	3	1	-11	.	-2	2
COc1ccc2cc(C(=O)N3CCN(Cc4ccc5c(c4)OCO5)CC3)[nH]c2c1	1	5	50*	-4	0	2
CCc1ccc(/C=C2\SC(=S)N(CCCC(=O)Nc3ccccn3)C2=O)cc1	1	-5	-34	-2	24	37*
CC(Oc1coc(CN2CCN(C(=O)c3ccco3)CC2)cc1=O)c1ccccc1 (centres undefined)	6	-1	6	1	1	0
CCCC(=O)NC(C)c1nc2ccccc2[nH]1 (centres undefined)	-4	3	58*	-4	-2	1
CCOc1ccc(N(CC(=O)NC2CCCCC2C)S(=O)(=O)c2c(C)noc2C)cc1 (centres undefined)	-2	2	-18	6	-1	9
O=C(NCCO)c1c(O)c2cccc3c2n(c1=O)CC3	-13	0	56*	-2	8	9
Oc1ccc(C[C@@H]2CNCCN2CCc2cc(C(F)(F)F)cc(C(F)(F)F)c2)cc1	-1	6	-14	1	7	-5
CCOC(=O)c1sc(=NC(=O)c2ccc(Cl)s2)n(C)c1C	-3	0	114*	3	-1	-1
CCCN(CC(=O)Nc1ccccc1OC)C(=O)c1ccc2c(c1)NC(=O)C(C)S2 (centres undefined)	-1	0	-3	3	-1	-1
Cc1[nH]nc2c1C(c1ccc(F)cc1)C(C#N)=C(N)O2 (centres undefined)	-3	1	-6	8	-1	2
COc1ccc(-c2nn(-c3ccccc3)cc2/C=C2/SC(=S)N(CCC(=O)O)C2=O)c(C)c1	2	3	52*	-11	-1	-10
O=C(O)c1ccc2nc(-c3ccccc3)c(-c3ccccc3)nc2c1	-2	1	19	7	-1	-5
CC(=O)N1CCC2(CC1)C(C#N)=C(N)OC1=C2C(=O)CC(C)(C)C1	-1	2	-1	-1	-1	-3
O=C(NCCc1ccc(Cl)cc1)c1ccc(CS(=O)Cc2ccc(Cl)cc2)o1 (centres undefined)	-1	-8	2	0	0	4
Cc1ccnc(N/C=C(/NC(=O)c2ccccc2)C(=O)N/N=C\c2ccc(Cl)cc2)n1	4	-29	11	32*	-1	2
